This note sets out measurements from PubChem BioAssay (EPA / NIEHS).

Assay [1] deals with rat Thyrotropin Releasing Hormone Receptor (TRH), Trhr (gene 25570) (UniProt Q01717). In words: NVS_GPCR_rTRH: NovaScreen (NVS) G Protein-Coupled Receptor Assay for rat Thyrotropin Releasing Hormone Receptor (TRH) (AID 2283329).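 Also: hit means lower bound tracer signal versus DMSO baseline.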 In outline:
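Cell-free radioligand binding on rat forebrain membranes; bound tracer measured by filter-based scintillation counting 4 hours after dosing. Loss of signal versus DMSO baseline indicates displacement; primary screen at 25 uM in duplicate, actives then run in concentration series.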

The target of assay [2] is chimpanzee Androgen Receptor (AR), AR (gene 747460) (UniProt O97775). In words: NVS_NR_cAR: NovaScreen (NVS) Nuclear Receptor Binding Assay for chimpanzee Androgen Receptor (AR) (AID 2283346). In outline:
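Cell-free competition binding with insect-cell (Sf9/Sf21) extracted chimpanzee AR; scintillation signal from lysate at 72 h. Screened in duplicate at 25 uM, then concentration-response for actives; fitting relative to DMSO.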

Assay [3] deals with Estrogen receptor (Homo sapiens) (UniProt P03372). In words: OT_ER_ERaERa_1440: Odyssey Thera (OT) 24-hour HEK293T Protein-Complementation Assay for Estrogen Receptor-alpha/-alpha Homodimer (AID 2283349).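 Also: hits raise fluorescence above DMSO for agonists and antagonists alike.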 In outline: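 Protein-fragment complementation between two human ERα ligand-binding domains (aa 310-547) in stably transfected HEK293T cells was monitored after 24 h treatment, using fluorescence intensity relative to vehicle controls.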
Estrogen receptor (Homo sapiens), sequence (P03372 whole entry, looked up, the tested form may be a part): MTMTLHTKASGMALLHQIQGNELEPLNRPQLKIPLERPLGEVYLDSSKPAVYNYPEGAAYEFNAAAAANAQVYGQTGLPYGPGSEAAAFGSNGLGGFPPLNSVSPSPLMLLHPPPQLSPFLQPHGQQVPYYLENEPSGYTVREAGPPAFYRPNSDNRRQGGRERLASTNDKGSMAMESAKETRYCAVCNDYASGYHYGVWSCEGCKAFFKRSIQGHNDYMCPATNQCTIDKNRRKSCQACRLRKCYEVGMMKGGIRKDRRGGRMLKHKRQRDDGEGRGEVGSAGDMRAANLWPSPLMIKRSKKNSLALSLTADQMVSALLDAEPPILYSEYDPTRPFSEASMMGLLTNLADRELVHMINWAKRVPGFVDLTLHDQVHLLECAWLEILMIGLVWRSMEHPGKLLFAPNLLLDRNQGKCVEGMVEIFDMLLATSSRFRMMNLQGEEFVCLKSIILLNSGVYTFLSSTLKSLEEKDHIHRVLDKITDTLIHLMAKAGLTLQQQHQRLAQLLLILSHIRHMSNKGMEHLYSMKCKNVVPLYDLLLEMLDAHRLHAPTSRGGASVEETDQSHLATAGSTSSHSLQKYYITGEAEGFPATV

Assay [4] shares this target. The assay is described as follows: OT_ER_ERaERa_0480: Odyssey Thera (OT) 8-hour HEK293T Protein-Complementation Assay for Estrogen Receptor-alpha/-alpha Homodimer (AID 2283351).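 Also: rise in fluorescence from reassembled reporter fragments on ERα LBD homodimer in nucleus or whole cell.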 In outline: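 HEK293T, stable ERα LBD (aa 310-547) PCA homodimer; 8 h compound exposure; fluorescence intensity, laser scanning cytometer; positive fitting direction, DMSO baseline.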
Assay [5] addresses sheep Cyclooxygenase-1 (Cox1), PTGS1 (gene 443551) (UniProt P05979). The assay is described as follows: NVS_ENZ_oCOX1: NovaScreen (NVS) Enzymatic Assay for sheep Cyclooxygenase-1 (Cox1) (AID 2283239).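 Also: actives reduce cyclooxygenase activity so potencies are for inhibitors.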 In outline:
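Cell-free colorimetric assay of enzyme activity in a native extract of ovine seminal vesicles. Absorbance was read 0.66 hour after compound addition. Loss of signal relative to the DMSO negative control was scored, with actives from the 25 uM duplicate primary screen retested in concentration series.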

In assay [6] the target is human Vascular Endothelial Growth Factor Receptor 1 (VEGFR1), FLT1 (gene 2321) (UniProt P17948). In words: NVS_ENZ_hVEGFR1: NovaScreen (NVS) Enzymatic Assay for human Vascular Endothelial Growth Factor Receptor 1 (VEGFR1) (AID 2283226). In outline:
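Cell-free assay of recombinant human VEGFR1 kinase with substrate, measured 1 h after dosing; fluorescence with electrophoretic mobility-shift separation of substrate and product, referenced to DMSO; primary screen at 25 uM in duplicate, actives then run in concentration series.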

Assay [7] addresses guinea pig Opioid, Kappa 1 Receptor (OpiateK), OPRK1 (gene 100135587) (UniProt P41144). In words: NVS_GPCR_gOpiateK: NovaScreen (NVS) G Protein-Coupled Receptor Assay for guinea pig Opioid, Kappa 1 Receptor (OpiateK) (AID 2283252).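 Also: active means reduced radioligand binding relative to DMSO.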 A digest of the protocol: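 Signal is scintillation counts of filter-trapped radioligand bound to guinea pig cerebellar membrane receptor, measured 2 hours post-dosing. Activity is loss of binding versus DMSO, first at 25 uM in duplicate, then as concentration series for actives.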

The target of assay [8] is D(1A) dopamine receptor (Homo sapiens) (UniProt P21728). In words: NVS_GPCR_hDRD1: NovaScreen (NVS) G Protein-Coupled Receptor Assay for human Dopamine Receptor D1 (DRD1) (AID 2283269). In outline: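 Cell-free radioligand binding to human DRD1 from HEK293 membranes, read 1 h after dosing by filter-based scintillation counting. Loss of signal versus DMSO baseline marks displacement. Primary screen at 25 uM single concentration in duplicate; actives followed up in concentration series.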
D(1A) dopamine receptor (Homo sapiens), sequence (P21728 whole entry, looked up): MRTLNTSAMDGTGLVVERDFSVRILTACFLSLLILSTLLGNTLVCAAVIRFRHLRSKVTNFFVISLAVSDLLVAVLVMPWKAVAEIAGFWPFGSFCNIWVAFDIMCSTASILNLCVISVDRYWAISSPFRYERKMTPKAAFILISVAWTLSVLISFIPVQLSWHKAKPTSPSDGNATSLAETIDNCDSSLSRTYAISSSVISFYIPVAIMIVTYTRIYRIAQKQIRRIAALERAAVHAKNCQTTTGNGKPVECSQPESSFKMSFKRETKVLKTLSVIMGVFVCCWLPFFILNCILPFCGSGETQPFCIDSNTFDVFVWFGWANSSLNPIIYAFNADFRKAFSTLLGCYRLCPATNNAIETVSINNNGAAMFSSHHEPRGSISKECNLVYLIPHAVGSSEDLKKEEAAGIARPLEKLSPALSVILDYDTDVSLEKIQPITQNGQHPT

Assay [9] concerns the target bovine Estrogen Receptor (ER), ESR1 (gene 407238) (UniProt P49884). In words: NVS_NR_bER: NovaScreen (NVS) Nuclear Receptor Binding Assay for bovine Estrogen Receptor (ER) (AID 2283345).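 Also: actives lower the bound radioligand count which means they displace the ER ligand.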 In outline:
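Cell-free radioligand binding with receptor from bovine uterine membranes, read by scintillation counting 18 h after dosing. Loss of specific binding was scored against DMSO; primary screen at 25 uM in duplicate, actives then run as concentration series.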

Assay [10] has as its target Estrogen receptor (Homo sapiens) (UniProt P03372). In words: NVS_NR_hER: NovaScreen (NVS) Nuclear Receptor Binding Assay for human Estrogen Receptor (ER) (AID 2283348). A digest of the protocol: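 Scintillation signal from bound radioligand was measured 18 hours after chemical addition to cell-free MCF7 protein extracts, with DMSO as baseline. Activity was scored as signal loss; compounds ran first at 25 uM in duplicate.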

Assay [11] concerns the target human Thromboxane A2 Receptor (TXA2), TBXA2R (gene 6915) (UniProt P21731). In words: NVS_GPCR_hTXA2: NovaScreen (NVS) G Protein-Coupled Receptor Assay for human Thromboxane A2 Receptor (TXA2) (AID 2283282).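 Also: actives reduce bound radioligand signal relative to DMSO baseline.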 A digest of the protocol: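 Cell-free radioligand binding on membrane protein from human platelets; radioligand displacement read by filter-based scintillation counting after 1 h. Primary screen in duplicate at 25 uM, actives then run in concentration series; loss of signal versus DMSO.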

In assay [12] the target is human Opioid Receptor Mu (Opiate Mu), OPRM1 (gene 4988) (UniProt P35372). The assay is described as follows: NVS_GPCR_hOpiate_mu: NovaScreen (NVS) G Protein-Coupled Receptor Assay for human Opioid Receptor Mu (Opiate Mu) (AID 2283290).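 Also: hits lower bound tracer signal versus DMSO meaning displacement of the ligand.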 A digest of the protocol: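 Cell-free radioligand binding to membranes from CHO cells expressing the receptor; bound tracer measured by filter-based scintillation counting 2.5 hours after dosing. Loss of signal versus DMSO baseline reflects displacement; primary screen at 25 uM in duplicate, actives followed up in concentration series.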
human Opioid Receptor Mu (Opiate Mu), OPRM1 (gene 4988), sequence (P35372 whole entry, looked up): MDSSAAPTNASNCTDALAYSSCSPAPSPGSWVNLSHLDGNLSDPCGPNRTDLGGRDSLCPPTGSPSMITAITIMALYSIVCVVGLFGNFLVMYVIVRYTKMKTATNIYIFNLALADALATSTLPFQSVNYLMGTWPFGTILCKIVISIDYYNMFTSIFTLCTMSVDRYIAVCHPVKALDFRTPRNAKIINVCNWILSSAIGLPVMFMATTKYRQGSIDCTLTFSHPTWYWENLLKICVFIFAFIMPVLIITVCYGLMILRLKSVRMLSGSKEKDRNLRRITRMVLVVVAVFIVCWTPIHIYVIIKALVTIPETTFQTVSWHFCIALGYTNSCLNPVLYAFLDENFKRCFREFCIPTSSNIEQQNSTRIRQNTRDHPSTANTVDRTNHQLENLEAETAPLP

Assay [13] addresses human Peripheral-type Benzodiazepine Receptor (PBR), TSPO (gene 706) (UniProt P30536). The assay is described as follows: NVS_MP_hPBR: NovaScreen (NVS) Membrane Protein Assay for human Peripheral-type Benzodiazepine Receptor (PBR) (AID 2283331).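 Also: hits reduce radioligand binding relative to DMSO baseline.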 A digest of the protocol:
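Scintillation counts of filter-bound radioligand served as read-out after 1 h chemical dosing of human colonic membrane preparations. Activity was scored as signal loss against DMSO; initial duplicates at 25 uM, confirmatory concentration series afterward.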

The target in assay [14] is rat Peripheral-type Benzodiazepine Receptor (PBR), Tspo (gene 24230) (UniProt P16257). The assay is described as follows: NVS_MP_rPBR: NovaScreen (NVS) Membrane Protein Assay for rat Peripheral-type Benzodiazepine Receptor (PBR) (AID 2283335). In outline: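 Rat kidney membranes; radioligand binding with displacement, filter-based scintillation counting, 1 h incubation. Primary screen in duplicate at 25 uM, actives followed in concentration series; loss of binding vs DMSO.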
rat Peripheral-type Benzodiazepine Receptor (PBR), Tspo (gene 24230), sequence (P16257 whole entry, looked up): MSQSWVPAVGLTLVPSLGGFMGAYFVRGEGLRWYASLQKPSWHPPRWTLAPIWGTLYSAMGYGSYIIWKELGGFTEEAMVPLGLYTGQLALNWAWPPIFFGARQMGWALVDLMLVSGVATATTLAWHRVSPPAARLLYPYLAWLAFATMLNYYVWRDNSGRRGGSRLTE

Assay [15] concerns the target human Adenosine A2a Receptor (AdoRA2a), ADORA2A (gene 135) (UniProt P29274). The assay is described as follows: NVS_GPCR_hAdoRA2a: NovaScreen (NVS) G Protein-Coupled Receptor Assay for human Adenosine A2a Receptor (AdoRA2a) (AID 2283256). In outline: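 Radioligand displacement on HEK293-derived membrane protein, cell-free; filter-based scintillation counting 1.5 hours after dosing, loss of signal vs DMSO. Single-point duplicate screen at 25 uM, actives retested in concentration series.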

Assay [16] deals with Muscarinic acetylcholine receptor M2 (Homo sapiens) (UniProt P08172). The assay is described as follows: NVS_GPCR_hM2: NovaScreen (NVS) G Protein-Coupled Receptor Assay for human Muscarinic, M2 Receptor (AID 2283273). A digest of the protocol:
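CHO membrane prep, radioligand + test compound, 1 h; filtration, scintillation count. Screen 25 uM duplicate → conc. series for actives. Readout: decrease in binding vs DMSO control.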

Assay [17] addresses human Neurokinin, NK2 Receptor, TACR2 (gene 6865) (UniProt P21452). The assay is described as follows: NVS_GPCR_hNK2: NovaScreen (NVS) G Protein-Coupled Receptor Assay for human Neurokinin, NK2 Receptor (AID 2283278).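 Also: actives reduce bound radioligand signal relative to DMSO baseline.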 A digest of the protocol: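 CHO-derived membrane protein, radioligand displacement, filter scintillation read at 4 h post-dose. Single-point 25 uM in duplicate, then concentration series for actives; DMSO as negative control.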

Assay [18] concerns the target Sodium channel protein type 1 subunit alpha (Rattus norvegicus) (UniProt P04774). The assay is described as follows: NVS_IC_rNaCh_site2: NovaScreen (NVS) Ion Channel Assay for rat Sodium Channel, Site 2 (NaCh) (AID 2283322).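 Also: hit means loss of radioligand binding signal relative to DMSO so AC50 marks displacement.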 A digest of the protocol: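 Membranes: rat forebrain. Format: competitive radioligand displacement, filter separation, scintillation readout, 1 h exposure. Primary screen in duplicate at 25 uM; actives retested in concentration series.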

“And” between values parts separate entries of the source, which are not always exact repeats. Equal entries are not always repeated. Results filed as inconclusive are left out. Where a structure was tested more than once in an assay, its records may differ in their call. The source made the active and inactive calls. The calls were made as follows: active = hit-call score of the fitted dose curve at least 0.9, where 1 is the maximum; inconclusive = response in the unintended direction; inactive = score below 0.9.

human Thromboxane A2 Receptor (TXA2), TBXA2R (gene 6915), sequence (P21731 whole entry, looked up): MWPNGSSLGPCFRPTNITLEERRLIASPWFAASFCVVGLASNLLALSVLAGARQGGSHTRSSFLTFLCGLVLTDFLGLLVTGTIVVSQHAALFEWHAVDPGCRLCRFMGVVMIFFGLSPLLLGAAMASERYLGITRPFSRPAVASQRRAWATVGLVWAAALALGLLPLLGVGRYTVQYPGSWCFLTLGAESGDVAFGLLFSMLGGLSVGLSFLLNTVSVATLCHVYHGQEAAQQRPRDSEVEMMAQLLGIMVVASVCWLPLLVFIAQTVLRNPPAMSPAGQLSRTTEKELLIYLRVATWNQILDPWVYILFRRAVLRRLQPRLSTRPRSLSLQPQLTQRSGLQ
rat Thyrotropin Releasing Hormone Receptor (TRH), Trhr (gene 25570), sequence (Q01717 whole entry, looked up): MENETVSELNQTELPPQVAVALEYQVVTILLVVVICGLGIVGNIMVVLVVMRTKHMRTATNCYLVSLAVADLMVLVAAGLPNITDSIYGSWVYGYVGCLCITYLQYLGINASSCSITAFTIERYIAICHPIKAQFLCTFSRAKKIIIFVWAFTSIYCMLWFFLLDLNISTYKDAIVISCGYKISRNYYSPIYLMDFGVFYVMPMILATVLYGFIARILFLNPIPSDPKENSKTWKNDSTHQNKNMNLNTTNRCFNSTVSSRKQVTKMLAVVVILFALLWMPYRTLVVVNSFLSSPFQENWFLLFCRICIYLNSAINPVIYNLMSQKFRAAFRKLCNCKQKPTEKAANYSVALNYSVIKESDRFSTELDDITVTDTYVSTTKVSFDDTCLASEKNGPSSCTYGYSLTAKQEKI
chimpanzee Androgen Receptor (AR), AR (gene 747460), sequence (O97775 whole entry, looked up): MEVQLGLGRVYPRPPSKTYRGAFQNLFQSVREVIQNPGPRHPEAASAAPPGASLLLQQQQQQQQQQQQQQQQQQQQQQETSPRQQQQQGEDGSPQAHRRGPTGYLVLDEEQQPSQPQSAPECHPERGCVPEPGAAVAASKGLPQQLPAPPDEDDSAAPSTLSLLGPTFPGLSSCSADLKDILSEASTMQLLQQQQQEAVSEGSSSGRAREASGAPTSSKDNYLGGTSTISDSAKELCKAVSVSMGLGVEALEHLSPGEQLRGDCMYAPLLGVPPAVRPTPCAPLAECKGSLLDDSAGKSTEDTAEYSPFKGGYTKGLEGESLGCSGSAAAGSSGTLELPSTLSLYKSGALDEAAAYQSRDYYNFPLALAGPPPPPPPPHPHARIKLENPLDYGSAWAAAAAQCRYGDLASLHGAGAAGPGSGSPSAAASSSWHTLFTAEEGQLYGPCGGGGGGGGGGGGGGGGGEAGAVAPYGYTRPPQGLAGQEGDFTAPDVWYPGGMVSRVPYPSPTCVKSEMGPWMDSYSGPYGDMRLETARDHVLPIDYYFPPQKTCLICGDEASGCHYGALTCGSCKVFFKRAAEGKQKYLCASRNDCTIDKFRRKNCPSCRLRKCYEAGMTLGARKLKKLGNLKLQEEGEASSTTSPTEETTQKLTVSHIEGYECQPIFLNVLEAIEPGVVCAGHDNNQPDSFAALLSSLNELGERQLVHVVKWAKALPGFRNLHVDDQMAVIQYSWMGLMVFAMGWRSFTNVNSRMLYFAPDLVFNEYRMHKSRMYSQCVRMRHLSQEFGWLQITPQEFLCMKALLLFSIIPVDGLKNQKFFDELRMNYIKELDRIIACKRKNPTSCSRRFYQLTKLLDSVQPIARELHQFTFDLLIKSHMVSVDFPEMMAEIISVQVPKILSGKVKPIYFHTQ
sheep Cyclooxygenase-1 (Cox1), PTGS1 (gene 443551), sequence (P05979 whole entry, looked up): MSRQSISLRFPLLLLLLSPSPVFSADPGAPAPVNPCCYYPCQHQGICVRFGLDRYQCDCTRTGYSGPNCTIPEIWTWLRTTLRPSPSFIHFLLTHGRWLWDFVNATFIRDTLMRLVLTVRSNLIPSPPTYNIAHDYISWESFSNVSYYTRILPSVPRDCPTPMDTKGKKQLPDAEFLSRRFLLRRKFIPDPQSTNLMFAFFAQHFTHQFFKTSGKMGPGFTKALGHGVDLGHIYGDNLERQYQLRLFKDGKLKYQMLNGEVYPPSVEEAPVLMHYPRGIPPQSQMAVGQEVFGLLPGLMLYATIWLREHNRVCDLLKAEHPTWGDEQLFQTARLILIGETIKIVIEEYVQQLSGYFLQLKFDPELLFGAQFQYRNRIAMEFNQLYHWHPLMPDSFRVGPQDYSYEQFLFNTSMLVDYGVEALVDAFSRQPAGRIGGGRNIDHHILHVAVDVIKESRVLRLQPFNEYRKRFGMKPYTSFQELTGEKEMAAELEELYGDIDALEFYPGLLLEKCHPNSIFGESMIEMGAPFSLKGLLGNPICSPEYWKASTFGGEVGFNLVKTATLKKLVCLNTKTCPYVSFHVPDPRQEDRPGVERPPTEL
human Peripheral-type Benzodiazepine Receptor (PBR), TSPO (gene 706), sequence (P30536 whole entry, looked up): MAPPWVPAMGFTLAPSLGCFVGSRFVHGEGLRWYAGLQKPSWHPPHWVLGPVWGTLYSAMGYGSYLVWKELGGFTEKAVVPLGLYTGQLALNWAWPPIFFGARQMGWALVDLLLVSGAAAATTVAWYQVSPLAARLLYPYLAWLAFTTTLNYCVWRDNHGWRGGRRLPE
bovine Estrogen Receptor (ER), ESR1 (gene 407238), sequence (P49884 whole entry, looked up): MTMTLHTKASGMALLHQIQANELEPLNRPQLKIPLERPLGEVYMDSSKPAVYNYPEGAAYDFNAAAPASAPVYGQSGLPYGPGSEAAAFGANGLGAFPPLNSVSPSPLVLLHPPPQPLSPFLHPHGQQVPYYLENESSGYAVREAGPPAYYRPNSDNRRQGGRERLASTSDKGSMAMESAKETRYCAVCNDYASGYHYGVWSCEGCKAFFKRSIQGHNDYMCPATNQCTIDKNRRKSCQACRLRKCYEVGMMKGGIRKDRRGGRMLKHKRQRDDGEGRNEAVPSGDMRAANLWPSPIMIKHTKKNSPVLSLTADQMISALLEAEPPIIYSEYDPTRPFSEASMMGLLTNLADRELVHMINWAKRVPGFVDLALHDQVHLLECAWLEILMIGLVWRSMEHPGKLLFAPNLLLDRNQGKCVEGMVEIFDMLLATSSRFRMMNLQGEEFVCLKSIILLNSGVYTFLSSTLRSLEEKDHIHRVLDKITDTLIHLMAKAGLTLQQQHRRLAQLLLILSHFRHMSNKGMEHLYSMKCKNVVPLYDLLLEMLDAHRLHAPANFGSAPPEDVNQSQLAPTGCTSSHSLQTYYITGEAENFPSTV

A word on the AC50: it is the concentration at which the activity in the assay is half-maximal. In the case of `CCN(CCC#N)c1ccc(N=Nc2c(Cl)cc([N+](=O)[O-])cc2Cl)cc1`, the compound was called inactive in [1], in assay [3] and in assay [4]. Also, the AC50 in [2] is 16.1 µM (active).
For `N#[N+]c1ccc2c(S(=O)(=O)[O-])cccc2c1O`, the AC50 in [5] is 5.62 µM (active).
Take `Cc1ccc(C(C)c2ccc(C)c(C)c2)cc1C`: the compound was called inactive in assay [1]. Further, the AC50 in assay [3] was 84.6 µM (active); in assay [4], 70.3 µM (active).
For the compound `CNC(=S)N(C)C`, the compound was classed as inactive in [6].
Consider `C#CC1(O)CC[C@H]2[C@@H]3CCC4=CCCC[C@@H]4[C@H]3CC[C@@]21C` (some centres undefined), for which the AC50 in assay [5] is 43.8 µM (active); in [9], 6.05 µM (active); in [10], 0.258 µM (active). The result in assay [7], in [8], in assay [2] and in [10] was inactive.
`S=C(NC1CCCCC1)NC1CCCCC1`: the AC50 in assay [11] is 1.56 µM (active). Moreover, the compound was classed as inactive in assay [9] and in assay [10].
For the compound `c1c[nH]cn1`, the compound was called inactive in [1], in assay [3] and in assay [4].
On to `C=CC(=O)OCC(Br)CBr` (centres undefined), for which the compound was called inactive in assay [8].
Consider `CCCCC/C=C\C/C=C\CCCCCCCC(=O)OC`, for which the AC50 was 45.1 µM (active) in [8]; 25 µM (active) in assay [11]; 16.9 µM (active) in assay [12]; 8.31 µM (active) and 6.11 µM (active) in assay [13]; 9.68 µM (active) and 8.87 µM (active) in assay [14]; 4.2 µM (active) and 11.5 µM (active) in assay [2]. Also, the concentration at half-maximal activity (AC50) in assay [10] is 6.14 µM (active). Further, the compound was called inactive in assay [9], in assay [10], in [3] and in assay [4].
`CC=C1CC2C=CC1C2` (centres undefined): the outcome in assay [1], in assay [3] and in [4] was inactive.
`CC/C=C\C/C=C\C/C=C\CCCCCCCC(=O)O`: the compound was classed as inactive in assay [1] and in assay [4]. The AC50 was 11.6 µM (active) in assay [13] and 25 µM (active) in assay [10].
As for `CN(C)c1ccc(C(=N)c2ccc(N(C)C)cc2)cc1`, the compound was called inactive in assay [1] and in [10]. The AC50 in assay [13] was 2.62 µM (active); in assay [14], 11.6 µM (active); in [4], 59.1 µM (active).
For `CCCCCCCCCCCCCCCC[N+](C)(C)CC`, the call in assay [6], in assay [18] and in [10] was inactive. In addition, the AC50 in [15] was 44.2 µM (active); in assay [8], 1.95 µM (active); in [16], 0.395 µM (active); in assay [17], 1.78 µM (active); in assay [12], 2.05 µM (active); in assay [13], 35.8 µM (active).
Take `COc1ccc2nc(N)sc2c1`: the AC50 in assay [5] was 14.9 µM (active).
On to `CC(CC=O)CCCC(C)(C)O` (centres undefined), for which the compound was called inactive in [5] and in assay [4].
Turning to `C=COCCCC`, the half-maximal activity concentration (AC50) in assay [11] is 25 µM (active).
